Screens as filed in PubChem.
Compounds with a hit are over-represented: about 1.6% of the library has one in this group of screens.
KCNQ2 enhance = potentiators of rat KCNQ2 potassium channel; CHO-K1 KCNQ2, FluxOR thallium flux fluorescence; active compounds read high; B-score at 10 µM; actives 0.54% (n = 310,000);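 active = fluorescence ratio B-score at least 3 SD of library B-scores, with initial fluorescence B-score within 3 of them, cut at about 5.3 in these data; same plate scores as AID 2156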;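 note: B-score of peak minus minimum over baseline fluorescence ratio after K+ and Tl+ stimulus; positive B-score means potentiation of KCNQ2 with more thallium influx and brighter signal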
KCNQ2 block = rat KCNQ2 potassium channel inhibitors, primary screen, cell-based, CHO-K1, FluxOR thallium flux, B-score; 20 min; active compounds read low; Potassium voltage-gated channel subfamily KQT member 2 (Rattus norvegicus), O88943; B-score at 10 µM; actives 1.1% (n = 310,000); AID 2156, 2009;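 active = fluorescence ratio B-score at most minus 3 library SDs, with starting brightness B-score within 2 library SDs, cut at about -5.5 in these data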
KCNQ2 block conf = rat KCNQ2 potassium channel inhibitors, confirmation, cell-based, thallium flux; activity change, negative = inhibition, % at 10 µM; KCNQ2-expressing cells, inhibition; active compounds read low; shares compounds with KCNQ2 block; actives 57% (n = 1,000);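 note: 0% = vehicle wells and values are ratio percent relative to vehicle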
KCNQ1 spec = human KCNQ1 channel inhibition, counter-screen for KCNQ2 inhibitor project, cell-based, FluxOR thallium flux | shares compounds with KCNQ2 block | KCNQ1-expressing cells, FluxOR thallium flux fluorescence; active compounds read low | activity change, negative = inhibition, % at 10 µM | actives 15% (n = 1,000) | AID 493026, 2011;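 active = activity change at least 3 SD of negative controls below their mean in both duplicate wells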;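 note: CHO cells stably transfected with KCNQ1 and depolarized by potassium stimulus; peak minus minimum fluorescence over baseline after thallium addition; 0% = vehicle negative control and -100% = blank without thallium stimulus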
Target sequence (P51787 whole entry, looked up): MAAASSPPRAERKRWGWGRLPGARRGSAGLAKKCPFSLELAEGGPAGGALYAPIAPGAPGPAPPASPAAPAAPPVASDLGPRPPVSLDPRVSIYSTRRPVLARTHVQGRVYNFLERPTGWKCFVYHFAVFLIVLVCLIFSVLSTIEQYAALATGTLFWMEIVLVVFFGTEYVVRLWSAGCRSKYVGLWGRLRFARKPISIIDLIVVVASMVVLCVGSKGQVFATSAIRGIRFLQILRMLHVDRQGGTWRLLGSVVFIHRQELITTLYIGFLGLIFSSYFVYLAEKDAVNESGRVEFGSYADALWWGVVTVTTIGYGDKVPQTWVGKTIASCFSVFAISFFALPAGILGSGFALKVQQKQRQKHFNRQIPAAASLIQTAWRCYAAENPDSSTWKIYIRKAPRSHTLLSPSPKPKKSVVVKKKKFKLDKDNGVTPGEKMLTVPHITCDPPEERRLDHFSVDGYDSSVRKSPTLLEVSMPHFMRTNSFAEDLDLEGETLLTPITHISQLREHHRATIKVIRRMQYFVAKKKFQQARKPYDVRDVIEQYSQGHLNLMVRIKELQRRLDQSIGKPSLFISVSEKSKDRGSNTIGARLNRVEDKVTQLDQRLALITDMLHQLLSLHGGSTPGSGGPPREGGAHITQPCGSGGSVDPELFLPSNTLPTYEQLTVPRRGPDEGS
CHO Tl ctr = thallium flux change in parental CHO cells, counter-screen for KCNQ2 inhibitor project; actives 14% (n = 1,000); activity change, % at 10 µM; AID 493029, 2011; active compounds read low; shares compounds with KCNQ2 block;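 note: 0% = vehicle negative controls with stimulus buffer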
KCNQ2 patch conf = rat KCNQ2 channel inhibitors, confirmation, cell-based, automated patch clamp, single concentration. shares compounds with KCNQ2 block. KCNQ2-expressing cells, automated patch clamp current. calls only at 10 µM. actives 49% (n = 550). AID 588531, 2011
* hit, by the source's call. Unless noted, the rule behind the calls is not given here.

`COc1ccc(C2=NOC(Cn3nc(C(=O)NCc4cccc(C(F)(F)F)c4)cc3-c3ccccc3)C2)cc1` (stereo not given) gave KCNQ2 block inactive.
Screening CCCCCCCCCCCCOC1OC(CO)C(O)C(O)C1NC(C)=O (stereo not given) returned KCNQ2 enhance 0.41 and KCNQ2 block inactive.
Screening CCc1ccc(NC(=O)[C@H](Cc2c[nH]c3ccccc23)NC(=O)[C@@H]2Cc3ccccc3CN2)cc1 returned KCNQ2 block inactive.
Screening COc1ccc(C(=O)CSc2nnc(CNC(=O)c3ccc(S(=O)(=O)N(C)C)cc3)o2)cc1 returned KCNQ2 block inactive.
`COCC1CCN(C(=O)c2cc(COc3ccccc3SC)on2)C1` (stereo not given) gave KCNQ2 enhance 3 and KCNQ2 block inactive.
For C=CCN1C(=O)/C(=C\c2ccco2)C(C(=O)OC)=C1C the results were KCNQ2 enhance 0.71 and KCNQ2 block inactive.
O=C(NNC(=O)c1cc(-c2cccnc2)nc2ccccc12)Nc1ccc(Cl)cc1 was read as KCNQ2 enhance -9.8, KCNQ2 block -9.8*, KCNQ2 block conf -27%*, KCNQ1 spec inactive, CHO Tl ctr inactive and KCNQ2 patch conf inactive.
`CCOC(=O)c1ccc(NC(=S)NC(=O)c2cncc(Br)c2)cc1` gave KCNQ2 block inactive.
Screening COc1ccc(-n2nc(C(=O)NCC(=O)NCCCN3CC(C)CC(C)C3)c3ccccc3c2=O)cc1 (stereo not given) returned KCNQ2 block inactive.
`C=CCC1(CC=C)CCCN1C(=O)c1cc(COc2cccc(C(F)(F)F)c2)on1` gave KCNQ2 enhance -9.5, KCNQ2 block -9.5*, KCNQ2 block conf -34%*, KCNQ1 spec -30%*, CHO Tl ctr -28%* and KCNQ2 patch conf active.
Screening Cc1cccc2sc(NNC(=O)c3cc(=O)c4ccccc4o3)nc12 returned KCNQ2 enhance 0.27 and KCNQ2 block inactive.
`CCC(C)(C)NC(=O)c1ccccc1Oc1ccccc1` gave KCNQ2 block inactive.
CCOC(=O)c1nnn(-c2nonc2N)c1CSc1ccccc1 was read as KCNQ2 enhance 0.21 and KCNQ2 block inactive.
NC(=O)c1ccc(NC(=O)CNC(c2ccccc2)c2ccccc2)cc1 was read as KCNQ2 enhance 0.86 and KCNQ2 block inactive.
`CCOC(=O)c1c(-c2ccc(-c3ccccc3)cc2)csc1NC(=O)CNCCN(C)C` gave KCNQ2 enhance -8.8, KCNQ2 block -8.8*, KCNQ2 block conf inactive, KCNQ1 spec inactive and CHO Tl ctr inactive.
Nc1ccc2nc(-c3ccc(Cl)cc3)[nH]c2c1 was read as KCNQ2 enhance 0.01 and KCNQ2 block inactive.
`COc1ccccc1N1CCN(C(=O)c2cccc(N3C(=O)NC4CC3(C)Oc3ccccc34)c2)CC1` (stereo not given) gave KCNQ2 enhance -7.7, KCNQ2 block -7.7*, KCNQ2 block conf inactive, KCNQ1 spec inactive and CHO Tl ctr inactive.
COC(=O)c1cccc(Nc2ncnc3ccc(C)cc23)c1 was read as KCNQ2 block inactive.
Screening CCCn1c(=O)c(C(=O)NC(C)c2ccccc2)c(O)c2ccccc21 (stereo not given) returned KCNQ2 enhance -11, KCNQ2 block -11*, KCNQ2 block conf inactive, KCNQ1 spec inactive and CHO Tl ctr inactive.
Screening Cc1nn(C)c(C(=O)Sc2cccc(Cl)c2)c1[N+](=O)[O-] returned KCNQ2 enhance -9.7, KCNQ2 block -9.7*, KCNQ2 block conf -47%*, KCNQ1 spec -50%*, CHO Tl ctr -34%* and KCNQ2 patch conf inactive.
`Cc1ccc(-c2cn(S(=O)(=O)c3cccc4nsnc34)nc2N)cc1` gave KCNQ2 enhance 2.7 and KCNQ2 block inactive.
Cc1ccc(NC(=O)COC(=O)C2CCC2)cc1S(=O)(=O)N1CCCCC1 was read as KCNQ2 enhance 3 and KCNQ2 block inactive.
Screening Cn1c(C(=O)N(Cc2ccccc2)Cc2ccccn2)cc2sccc21 returned KCNQ2 enhance -8.3, KCNQ2 block -8.3*, KCNQ2 block conf inactive, KCNQ1 spec inactive and CHO Tl ctr inactive.
For Cc1cc(C)c(C(=O)COC(=O)C2CCN(c3ccc(C(F)(F)F)cn3)CC2)cc1C the results were KCNQ2 enhance -10, KCNQ2 block -10*, KCNQ2 block conf inactive, KCNQ1 spec inactive and CHO Tl ctr inactive.
Screening COc1ccccc1OCC(=O)NN=C(Cc1ccccc1)Cc1ccccc1 returned KCNQ2 enhance -6.7, KCNQ2 block -6.7*, KCNQ2 block conf -32%*, KCNQ1 spec inactive, CHO Tl ctr inactive and KCNQ2 patch conf active.
c1ccc(C2=Nc3c(ccc4ccccc34)C(c3ccncc3)=NN2)cc1 was read as KCNQ2 enhance -12, KCNQ2 block -12*, KCNQ2 block conf -29%*, KCNQ1 spec inactive, CHO Tl ctr inactive and KCNQ2 patch conf active.
Cc1ccc(SCC(=O)N2c3ccccc3Sc3ccccc32)cc1 was read as KCNQ2 enhance -6.6, KCNQ2 block -6.6*, KCNQ2 block conf inactive, KCNQ1 spec inactive and CHO Tl ctr inactive.
CCCCn1c(N)c(N(CC(C)C)C(=O)c2cccc(-n3cnnn3)c2)c(=O)[nH]c1=O was read as KCNQ2 block inactive.
`O=C(COC(=O)c1cccc(NS(=O)(=O)c2ccc(F)c(F)c2)c1)NC(=O)NC1CCCC1` gave KCNQ2 block inactive.
O=C(CSc1nc2ccccc2c(=O)n1NC(=O)c1ccccc1)c1ccc(Cl)cc1 was read as KCNQ2 enhance -10, KCNQ2 block -10*, KCNQ2 block conf -30%*, KCNQ1 spec inactive, CHO Tl ctr inactive and KCNQ2 patch conf active.
Screening CCOC(CNC(=O)C(=O)Nc1cc2c3c(c1)CCC(=O)N3CCC2)OCC returned KCNQ2 enhance 0.17 and KCNQ2 block inactive.
COC(=O)c1ccc(NC(c2ccc(Cl)cc2)P(=O)(OC)OC)cc1 (stereo not given) was read as KCNQ2 block inactive.
C=CCSC1=N/C(=C\c2ccc3c(c2)OCO3)C(=O)S1 was read as KCNQ2 enhance 0.47 and KCNQ2 block inactive.
Screening CC(Sc1ccc([N+](=O)[O-])cn1)C(=O)Nc1nccs1 (stereo not given) returned KCNQ2 block inactive.
For COc1ccnc2c1c(=O)n(Cc1ccccc1Cl)c(=O)n2C the results were KCNQ2 block inactive.
`c1ccc(C(NCCNC(c2ccccc2)c2ccccc2)c2ccccc2)cc1` gave KCNQ2 enhance -7.2, KCNQ2 block -7.2*, KCNQ2 block conf -28%*, KCNQ1 spec inactive, CHO Tl ctr inactive and KCNQ2 patch conf inactive.
